The campaign covered roughly 5,500 compounds. About 2,000 (36%) were called active. Roughly 18% stayed inconclusive and do not appear here. Cut-off read from the data, not from the text of the source: active = normalized growth mostly below about 0.91 (no sharp cut-off); inconclusive = no clear call, values can overlap the other calls; inactive = mostly above about 0.92. The list shows a part of the results.
Assay: chemical genetic growth profiling, strain panel (AID 1159580);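 note: tested at 20 µM; growth read once vehicle control cultures reached saturation at 30 °C; 1 = growth at the plate median or of vehicle wells; lower values mean less growth of the strain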
Conditions: growth OD

Measured: normalized growth

CCn1cc(C(=O)O)c(=O)c2cnc(N3CCNCC3)nc21
inactive: S. cerevisiae deletion strains, locus YKL009W, strain mrt4, hits give low values 1.03 | S. cerevisiae deletion strains, locus YKL068W, hits give low values 0.994 | S. cerevisiae deletion strains, locus YKL085W, strain MDH1 (second series), hits give low values 0.984 | S. cerevisiae deletion strains, locus YKL085W, strain MDH1, hits give low values 0.984 | S. cerevisiae deletion strains, locus YKL160W, strain elf1, hits give low values 1.03 | S. cerevisiae deletion strains, locus YKL190W, strain CNB1, hits give low values 1 | S. cerevisiae deletion strains, locus YKR001C, strain vps1, hits give low values 1.02 | S. cerevisiae deletion strains, locus YKR026C, strain gcn3, hits give low values 1.01 | S. cerevisiae deletion strains, locus YKR091W, strain srl3, hits give low values 1 | S. cerevisiae deletion strains, locus YLL001W, strain dnm1, hits give low values 1.01 | S. cerevisiae deletion strains, locus YLL026W, hits give low values 1.02 | S. cerevisiae deletion strains, locus YLL041C, strain sdh2, hits give low values 1.01 | S. cerevisiae deletion strains, locus YLR027C, strain aat2, hits give low values 1.01 | S. cerevisiae deletion strains, locus YLR039C, strain RIC1, hits give low values 0.942 | S. cerevisiae deletion strains, locus YLR058C, strain SHM2, hits give low values 0.988 | S. cerevisiae deletion strains, locus YLR102C, strain apc9, hits give low values 0.993 | S. cerevisiae deletion strains, locus YLR113W, strain HOG1, hits give low values 1.02 | S. cerevisiae deletion strains, locus YLR221C, strain rsa3, hits give low values 1 | S. cerevisiae deletion strains, locus YLR258W, strain gsy2, hits give low values 1.04 | S. cerevisiae deletion strains, locus YLR262C, strain YPT6 (second series), hits give low values 0.992 | S. cerevisiae deletion strains, locus YLR262C, strain YPT6, hits give low values 0.975 | S. cerevisiae deletion strains, locus YLR268W, strain sec22, hits give low values 0.991 | S. cerevisiae deletion strains, locus YLR320W, strain mms22, hits give low values 0.968 | S. cerevisiae deletion strains, locus YLR330W, strain CHS5, hits give low values 0.981 | S. cerevisiae deletion strains, locus YLR342W, strain FKS1 (second series), hits give low values 0.96 | S. cerevisiae deletion strains, locus YLR342W, strain FKS1, hits give low values 1.02 | S. cerevisiae deletion strains, locus YLR357W, strain rsc2, hits give low values 1.01 | S. cerevisiae deletion strains, locus YLR370C, strain arc18, hits give low values 1.02 | S. cerevisiae deletion strains, locus YLR371W, strain rom2, hits give low values 0.981 | S. cerevisiae deletion strains, locus YLR384C, strain iki3, hits give low values 0.999 | S. cerevisiae deletion strains, locus YLR418C, strain cdc73, hits give low values 0.951 | S. cerevisiae deletion strains, locus YML016C, strain PPZ1, hits give low values 0.977 | S. cerevisiae deletion strains, locus YML032C, strain rad52, hits give low values 1 | S. cerevisiae deletion strains, locus YML120C, strain ndi1, hits give low values 1.03 | S. cerevisiae deletion strains, locus YML124C, strain tub3, hits give low values 0.985 | S. cerevisiae deletion strains, locus YMR058W, strain fet3, hits give low values 1.01 | S. cerevisiae deletion strains, locus YMR078C, strain ctf18, hits give low values 0.98 | S. cerevisiae deletion strains, locus YMR125W, strain sto1, hits give low values 1.02 | S. cerevisiae deletion strains, locus YMR129W, hits give low values 1.01 | S. cerevisiae deletion strains, locus YMR205C, strain PFK2, hits give low values 1 | S. cerevisiae deletion strains, locus YMR223W, strain ubp8, hits give low values 0.983 | S. cerevisiae deletion strains, locus YMR231W, strain pep5, hits give low values 1.01 | S. cerevisiae deletion strains, locus YMR263W, strain SAP30, hits give low values 1.01 | S. cerevisiae deletion strains, locus YMR307W, strain GAS1, hits give low values 1.01 | S. cerevisiae deletion strains, locus YNL067W, strain RPL9B, hits give low values 1.03 | S. cerevisiae deletion strains, locus YNL071W, strain lat1, hits give low values 1.01 | S. cerevisiae deletion strains, locus YNL128W, strain TEP1, hits give low values 0.977 | S. cerevisiae deletion strains, locus YNL153C, strain GIM3, hits give low values 1.06 | S. cerevisiae deletion strains, locus YNL183C, strain NPR1, hits give low values 0.997 | S. cerevisiae deletion strains, locus YNL209W, strain ssb2, hits give low values 1 | S. cerevisiae deletion strains, locus YNL233W, strain BNI4, hits give low values 1.02 | S. cerevisiae deletion strains, locus YNL248C, strain rpa49, hits give low values 1.04 | S. cerevisiae deletion strains, locus YNL250W, strain rad50, hits give low values 0.964 | S. cerevisiae deletion strains, locus YNL271C, strain bni1, hits give low values 0.979 | S. cerevisiae deletion strains, locus YNL298W, strain CLA4, hits give low values 0.978 | S. cerevisiae deletion strains, locus YNL307C, strain MCK1, hits give low values 0.991 | S. cerevisiae deletion strains, locus YNL322C, strain KRE1 (second series), hits give low values 1.04 | S. cerevisiae deletion strains, locus YNL322C, strain KRE1, hits give low values 0.997 | S. cerevisiae deletion strains, locus YNR049C, strain mso1, hits give low values 1.01 | S. cerevisiae deletion strains, locus YNR052C, strain pop2, hits give low values 0.979 | S. cerevisiae deletion strains, locus YOL006C, strain TOP1, hits give low values 1.07 | S. cerevisiae deletion strains, locus YOL012C, strain htz1 0.676 | S. cerevisiae deletion strains, locus YOL147C, strain pex11, hits give low values 0.991 | S. cerevisiae deletion strains, locus YOR001W, strain rrp6, hits give low values 1 | S. cerevisiae deletion strains, locus YOR061W, strain CKA2, hits give low values 0.988 | S. cerevisiae deletion strains, locus YOR069W, strain VPS5, hits give low values 0.984 | S. cerevisiae deletion strains, locus YOR070C, strain gyp1, hits give low values 1.02 | S. cerevisiae deletion strains, locus YOR080W, strain dia2, hits give low values 1.02 | S. cerevisiae deletion strains, locus YOR083W, strain WHI5, hits give low values 0.993 | S. cerevisiae deletion strains, locus YOR106W, strain vam3, hits give low values 1.04 | S. cerevisiae deletion strains, locus YOR136W, strain idh2, hits give low values 0.995 | S. cerevisiae deletion strains, locus YOR144C, strain elg1, hits give low values 0.988 | S. cerevisiae deletion strains, locus YOR184W, strain ser1, hits give low values 1 | S. cerevisiae deletion strains, locus YOR231W, strain MKK1, hits give low values 1.03 | S. cerevisiae deletion strains, locus YOR265W, strain rbl2, hits give low values 1.02 | S. cerevisiae deletion strains, locus YOR270C, strain vph1, hits give low values 1.16 | S. cerevisiae deletion strains, locus YOR290C, strain snf2, hits give low values 1.04 | S. cerevisiae deletion strains, locus YOR316C, strain cot1, hits give low values 0.99 | S. cerevisiae deletion strains, locus YPL051W, strain arl3, hits give low values 1.02 | S. cerevisiae deletion strains, locus YPL078C, strain atp4, hits give low values 1.04 | S. cerevisiae deletion strains, locus YPL106C, strain sse1, hits give low values 1.01 | S. cerevisiae deletion strains, locus YPL240C, strain hsp82, hits give low values 1 | S. cerevisiae deletion strains, locus YPL256C, strain CLN2, hits give low values 1.08 | S. cerevisiae deletion strains, locus YPR119W, strain clb2, hits give low values 0.993 | S. cerevisiae deletion strains, locus YPR141C, strain kar3, hits give low values 0.981 | S. cerevisiae deletion strains, locus YPR163C, strain tif3, hits give low values 0.984 | S. cerevisiae deletion strains, locus YPR167C, strain met16, hits give low values 0.979 | S. cerevisiae deletion strains, strain wtn01, hits give low values 0.982 | S. cerevisiae strains, strain wild type, hits give low values 0.998

Source: PubChem BioAssay AID1159580 (chemical genetic matrix, 2015)
